Drawing on PubChem BioAssay (NCATS), this text covers Potency and max response for 32 molecules.

SMILES strings stand for the structures. Results filed as inconclusive are left out. The source made the active and inactive calls. The call rests on the fitted dose curve; in most records, active means well fitted inhibition curve with a large enough effect; inconclusive means small, poorly fitted or top-dose-only effect; inactive means flat fitted curve, though single readings scatter. Where a SMILES comes first, the peptide text is derived from it. The star is where a group is joined. Cbz = O=C(OCc1ccccc1)*; CH2Cl = ClC*
On the % scale 0 is the no-effect control and ±100 the full control effect; potency means the concentration at half of the fitted maximal effect.

The assay relates to HEK293. In words: Cytotoxic Profiling of Annotated Libraries Using Quantitative High-Throughput Screening (AID 1296008). Further: nearly all actives have a fitted effect of over 60% in size. As to conditions: Five cell lines viability, CellTiter-Glo ATP luminescence, 48-72 h; max response: active compounds read low. In outline:
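Cytotoxicity was measured as CellTiter-Glo ATP luminescence, read after 10 min at room temperature. Compound treatment of the cells lasted 48 or 72 hr at 37 degrees Celsius in a qHTS format.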
In general terms: Cellular ATP, detected with luciferase, serves as a proxy for viable cell number.
In the case of `C[C@H]1[C@H](/C=C/c2ccc(-c3ccccc3C#N)cn2)[C@@H]2[C@@H](C)OC(=O)[C@@H]2C[C@@H]1C`, the Potency is 13 µM (active).
For `Cn1ncc(Cl)c1-c1cc(C(=O)N[C@H](CN)Cc2cccc(F)c2)sc1Cl`, the Potency was 1.3 µM (active).
On the same count and under the same terms, the value for `Cc1c[nH]c2ncnc(N3CCC(CN)(C(=O)Nc4cccc(OC(=O)N(C)C)c4)CC3)c12` was 3.66 µM (active).
`CC1(C)CC[C@]23CO[C@@]4(CCC5[C@@]6(C)CC[C@H](O[C@@H]7OC[C@H](O[C@@H]8O[C@H](CO)[C@@H](O)[C@H](O)[C@H]8O[C@@H]8OC[C@@H](O)[C@H](O)[C@H]8O)[C@H](O)[C@H]7O[C@@H]7O[C@H](CO)[C@@H](O)[C@H](O)[C@H]7O)[C@@](C)(CO)C6CC[C@@]5(C)[C@]4(C)C[C@H]2O)[C@@H]3C1` (some centres not stated): the Potency was 3.48 µM (active).
In the case of `Cc1ccc(NC(=O)C(C)C)cc1C1CCN(Cc2ccc(Oc3ccc(F)c(F)c3)cc2)CC1`, the Potency was 13 µM (active).
Same read-out and setting: the value for `C=C(C=O)[C@]1(O)C[C@@]2(C)C(=CC1=O)C=C[C@H](OC(=O)/C=C/C=C/[C@H](C)CC)[C@@H]2C` was 3.99 µM (active).
With `Nc1nc(Nc2ccc3c(c2)CCC(N2CCCC2)CC3)nn1-c1cc2c(nn1)-c1ccccc1CCC2` (configuration not stated), the Potency is 8.2 µM (active).
Same read-out and setting: next, `CNc1ccc([N+](=O)[O-])c(Nc2ccc3[nH]ncc3c2)n1`: 18.4 µM (active); `C=C1C(=O)O[C@@H]2[C@H]1CC[C@H](C)C(CCC(=O)O)C2(C)O` (some centres not stated): 23.1 µM (active); `Cc1cc(F)c(C(=O)Nc2cccc(-c3nncn3C(C)C)n2)cc1-n1cnc(C2CC2)c1`: 10 µM (active).
For the molecule `CCCCCCCCn1cc(CN(CC)CC)c2cc(-c3cnc(N)nc3)ccc21`, the Potency was 16.4 µM (active).
On to `COc1cc(-n2cnc3cc(-c4ccc(Cl)cc4)sc3c2=O)ccc1OCCN1CCCC1`, for which the Potency is 10.3 µM (active).
In the case of `C/C1=C\CCC2=CC(OC2=O)C(C)(C)/C=C/C1=O` (configuration not stated), the Potency was 6.51 µM (active).
For the molecule `N#CC(CCCN1CCC(O)(c2ccc(Cl)cc2)CC1)(c1ccccc1)c1ccccc1`, the max response was -108% (inactive).
Take `Cn1ncc(Cl)c1-c1cc(C(=O)NC(CN)Cc2ccc(F)c(F)c2)oc1Cl` (configuration not stated): the Potency was 0.231 µM (active).
Still for that read-out and setting: the value for `CCCc1cc(C)[nH]c(=O)c1CNC(=O)c1cc(-c2ccnc(N3CCN(C)CC3)c2)cc2c1cnn2C(C)C` was 8.2 µM (active).
For the molecule `CC(C)C[C@H](NC(=O)CNC(=O)OCc1ccccc1)C(=O)N[C@@H](Cc1ccccc1)C(=O)CCl` (Cbz-Gly-Leu-Phe-CH2Cl), the Potency was 9.2 µM (active).
As to `Cc1cc(N2CCN(C(=O)Oc3ccc(-c4ccccc4)cn3)CC2)c2ccccc2n1`, the Potency was 8.2 µM (active).
With `C=C1C(=O)OC2/C=C(\COC(C)=O)CC/C=C(\C=O)CC(OC(=O)C(C)CC)C12` (configuration not stated), the Potency was 3.55 µM (active).
On to `C/C=C(\C)C(=O)O[C@H]1C=C(CO)C(=O)[C@H](OC(C)=O)[C@H]1C(C)C`, for which the Potency was 8.05 µM (active).
Same read-out and setting: next, `CC1CCCC(O)CC(=O)c2c(O)cc(O)cc2CC(=O)O1` (configuration not stated): 8.05 µM (active); `C=C1C(=O)OC2C(OC(=O)C=C(C)C)C(C)=C3C(=O)C=C(C)C3C(O)C12` (configuration not stated): 6.4 µM (active); `CCN1CCN(Cc2ccc(NC(=O)c3ccc(C)c(Oc4ncnc5[nH]c(C)cc45)c3)cc2C(F)(F)F)CC1`: 13 µM (active).
Same read-out and setting: next, `Cc1nc(Nc2cnn(C3CCNCC3)c2)nc2c1N(C)C(=O)c1cc3ccccc3cc1N2C`: 25.9 µM (active).
On the same count and under the same terms, the value for `CN(C)C(=O)COC(=O)c1cc(-c2ccc(C3CCNCC3)cc2)c2ccc(-c3ccc(C(F)(F)F)cc3)cc2c1` was 4.61 µM (active); that for `COc1ccc(CNc2nc(N(CCO)CCO)nc3c2ncn3C(C)C)cc1` was 4.61 µM (active); that for `C=CS(=O)(=O)NC1CCN(C(=O)CNc2cc(I)c(Cl)cc2OC)CC1` was 8.2 µM (active).
On to `COc1cc2c(NC3CCN(C(C)C)CC3)nc(N3CCC(F)(F)CC3)nc2cc1OCCCN1CCCC1`, for which the Potency was 8.2 µM (active).
As for `C=C1C(=O)O[C@H]2C[C@@H](C)[C@@H]3CCC(=O)[C@@]3(C)C[C@H]12`, the Potency is 6.51 µM (active).
For `CC(C)CC(=O)c1c(O)cc2c(c1O)C(CC(C)C)C1=C(O2)C(C)(C)C(=O)C(C)(C)C1=O` (configuration not stated), the Potency is 5.63 µM (active).
On the same count and under the same terms, the value for `CC(=O)OC1[C@H]2[C@@H](C[C@@H](C)[C@@H]3C=CC(=O)[C@@]13C)OC(=O)[C@@H]2C` (some centres not stated) was 16.4 µM (active).
The same measure, in the same setting: next, `CCN1CCN(Cc2ccc(NC(=O)c3ccc(C)c(Oc4ccnc5[nH]ccc45)c3)cc2C(F)(F)F)CC1`: 9.04 µM (active).
